Hits are enriched below; roughly 10% of the tested compounds scored in any of these assays.
Luciferase inh – blocks purified firefly luciferase enzyme activity; actives 2.5% (n = 76,000); purified P. pyralis luciferase, luminescence, biochemical; P08659; Potency, µM (series often up to 115 µM), actives largely listed as inhibitors; further: nearly all actives have a fitted effect of over 65% in size
Target sequence (P08659 whole entry, looked up): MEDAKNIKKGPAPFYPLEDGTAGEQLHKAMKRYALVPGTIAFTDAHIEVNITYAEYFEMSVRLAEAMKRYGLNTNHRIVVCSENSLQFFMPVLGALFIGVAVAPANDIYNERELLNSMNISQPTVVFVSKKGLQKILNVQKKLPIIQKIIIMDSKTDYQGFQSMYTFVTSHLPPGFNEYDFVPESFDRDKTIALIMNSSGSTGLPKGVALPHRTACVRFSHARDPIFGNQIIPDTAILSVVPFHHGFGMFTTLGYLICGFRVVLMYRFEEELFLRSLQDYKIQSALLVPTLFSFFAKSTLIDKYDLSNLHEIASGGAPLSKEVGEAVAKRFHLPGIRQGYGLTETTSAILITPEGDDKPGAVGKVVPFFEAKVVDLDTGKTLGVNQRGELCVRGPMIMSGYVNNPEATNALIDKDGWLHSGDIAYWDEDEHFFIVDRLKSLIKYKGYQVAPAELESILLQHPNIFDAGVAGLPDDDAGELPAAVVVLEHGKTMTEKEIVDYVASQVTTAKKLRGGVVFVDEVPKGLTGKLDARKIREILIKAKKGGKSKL
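Inhibitors were tested against purified firefly luciferase in a biochemical, low-substrate format (both substrates at 10uM) and luminescence measured with a CCD imager.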
hNpr1 antagonist – blocks ANP-stimulated signaling of human Npr1 receptor; P16066; HEK293 hNpr1 GloSensor cGMP, ANP-stimulated luminescence; Potency, µM (highest dose often 46.3 µM), hits mostly inhibitors; actives 1.6% (n = 76,000); AID 1347048; calls by dose curve; further: nearly all actives have a fitted effect of over 60% in size
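HEK293 cells stably expressing human Npr1 and cGMP GloSensor pGS-40F, loaded 2 h with 2% GloSensor reagent, given compound 30 min at room temperature. Luminescence read before and 20 min after 0.1 nM hNppA.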
GPT2 inh – blocks human glutamate pyruvate transaminase 2; Q8TD30; Potency, µM (titrated, usually from 57.7 µM), hits mostly inhibitors; actives 0.25% (n = 100,000); AID 1671188; Recombinant GPT2, coupled pyruvate oxidase/HRP Amplex Red fluorescence; further: nearly all actives have a fitted effect of over 60% in size
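Recombinant GPT2 (10ng/uL) with 250uM a-KG and 2mM L-alanine, 30 min at room temperature, in HEPES pH 7.5 buffer. Pyruvate detected by pyruvate oxidase/HRP/Amplex Red fluorescence after 30 min in the dark; AOA (50uM) as positive control.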
3T3 cytotox – NIH 3T3 cell cytotoxicity | NIH 3T3 viability, CellTiter-Glo ATP luminescence, 48-72 h | AID 1345082 | Potency, µM (highest dose often 96.7 µM), usual class: inhibitors | actives 4.3% (n = 94,000); further: nearly all actives have a fitted effect of over 55% in size
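Cytotoxicity is measured as loss of cellular ATP: NIH 3T3 cells (400/well) are exposed to compound for 48 or 72 hr at 37 °C, then CellTiter-Glo luminescence is imaged after 10 min at room temperature.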
HEK cytotox – kills HEK 293 cells | HEK 293 viability, ATP luminescence (CellTiter-Glo), 48-72 h | Potency, µM (titrated, usually from 115 µM), most hits filed as inhibitors | actives 6.6% (n = 94,000); further: nearly all actives have a fitted effect of over 60% in size
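CellTiter-Glo luminescence (cellular ATP) was read after 48 or 72 hr of compound exposure at 37 degree Celsius. Cells were HEK 293 plated at 250 cells/well.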
Each line names hits and unclear results; the compound was inactive in the other large screens. Unless noted, the call rests on the fitted dose curve; in most records, active means well fitted curve in the direction sought with a large enough effect; inconclusive means small, poorly fitted or top-dose-only effect, or another doubt; inactive means no such curve, though single readings can be large; an effect the other way counts as inactive or inconclusive.

COCC(=O)NC1CCCN(Cc2ccc(-c3cccc(OC)c3)cc2)C1 (stereo not drawn)	3T3 cytotox inconclusive, HEK cytotox inconclusive (no result: Luciferase inh, hNpr1 antagonist)
c1ccc(CN[C@H]2CO[C@H]3[C@@H]2OC[C@@H]3n2cc(CC3CCCCC3)nn2)cc1	3T3 cytotox 35.5µM, HEK cytotox inconclusive
CNC(=O)c1cc(-c2ccc(OC)c(OC)c2)cc2c1OCCN2Cc1cccnc1	3T3 cytotox 22.4µM
COc1ccccc1-c1[nH]nc2ncc(-c3cccnc3OC)nc12	3T3 cytotox 10µM, HEK cytotox 10µM
C=CCOc1c(OC)ccc2c1CN(Cc1ccccc1)C(=O)CCN2CC(O)COc1ccc(OC)cc1 (stereo not drawn)	3T3 cytotox 40µM, HEK cytotox inconclusive (no result: Luciferase inh, hNpr1 antagonist, GPT2 inh)
CC(=O)Nc1cccc(-c2ccc3c(n2)CN(Cc2nc4ccccc4s2)C(=O)CO3)c1	Luciferase inh inconclusive, 3T3 cytotox inconclusive, HEK cytotox inconclusive
CCc1cccc(NC(=O)c2ccc3c(c2)N(C)C2CCCCCN2C3=O)c1 (stereo not drawn)	Luciferase inh inconclusive, 3T3 cytotox inconclusive, HEK cytotox 35.5µM
COc1ccccc1OCCNC(=O)c1ccc2c(c1)C(O)CCCCCN2C (stereo not drawn)	3T3 cytotox inconclusive, HEK cytotox inconclusive
O=C1COCC2(CN1Cc1ccccc1)CN(C(=O)c1ccc(F)c(Cl)c1)C2	3T3 cytotox 89µM
Cc1ccc(C(=O)N2CC(N3C(=O)c4c(c(C)nn4-c4ccccc4)C3C3CC3)C2)cc1 (stereo not drawn)	none (no result: Luciferase inh, hNpr1 antagonist, GPT2 inh)
O=C(NC1CCCC1)N1CCCN(c2ccc3nnc(-c4ccccc4)n3n2)CC1	3T3 cytotox inconclusive (no result: Luciferase inh, hNpr1 antagonist, GPT2 inh)
NCc1cccc(-c2ccc(OC(F)(F)F)cc2)c1	3T3 cytotox 32µM, HEK cytotox 40µM (no result: Luciferase inh, hNpr1 antagonist)
CNC(=O)c1cc(-c2ccc([S+](C)(=O)[O-])cc2)cc2c1OCCN2Cc1cccnc1	GPT2 inh inconclusive, 3T3 cytotox 8.91µM
CC(C)CCN1CCC2(CC1)C(=NC1CCCC1)NC(=O)N2c1cc(F)cc(F)c1	none (no result: Luciferase inh, hNpr1 antagonist)
COc1ccc(-c2ccc3c(n2)c(=O)ncn3Cc2ccccc2)cc1OC	GPT2 inh inconclusive, 3T3 cytotox inconclusive
CCCN(CC1CC1)C(=O)c1ccc2c(c1)C(O)CCCCCN2CCOC (stereo not drawn)	3T3 cytotox inconclusive, HEK cytotox 79.4µM
COc1cccc(-c2c(C(=O)NCC(F)(F)F)nc3sccn23)c1	none (no result: Luciferase inh, hNpr1 antagonist)
Cc1ccc(C2=NC3(CCN(C(=O)c4ccc5c(c4)OCO5)CC3)ON2)cc1	Luciferase inh 35µM, HEK cytotox inconclusive
Cc1ccccc1Oc1c(CCC(=O)N2CCSCC2)c(C)nn1-c1ccc(F)cc1	3T3 cytotox inconclusive, HEK cytotox inconclusive
CCCNc1cc(N2CCC(CCC(=O)N3CCN(c4cccc(C)c4)CC3)CC2)ncn1	Luciferase inh inconclusive, hNpr1 antagonist inconclusive, 3T3 cytotox inconclusive, HEK cytotox 20µM
COc1cc(NC(=O)C2CCc3ncc(-c4ccsc4)n3C2)cc(OC)c1 (stereo not drawn)	3T3 cytotox inconclusive, HEK cytotox inconclusive
O=C(C1CCCC1)N1CCc2nc(C3CC3)nc(-c3ccc(Cl)cc3)c2C1	3T3 cytotox inconclusive, HEK cytotox inconclusive
Cc1ccc(-n2c(C3CCN(C(=O)c4ccc5cc[nH]c5c4)CC3)n[nH]c2=O)cc1	3T3 cytotox 31.6µM
CC(C)CNC(=O)CC(c1cccc([N+](=O)[O-])c1)c1c[nH]c2ccccc12 (stereo not drawn)	3T3 cytotox inconclusive, HEK cytotox 79.4µM
COc1ccccc1CN1CCNc2cc(-c3ccccc3)ncc2C1	Luciferase inh inconclusive, 3T3 cytotox inconclusive, HEK cytotox inconclusive
COc1ccc(-c2cn3c(n2)CO[C@@H](CNC(=O)C2CCCC2)C3)cc1	Luciferase inh 28µM
COc1ccc(-n2nc3n(c2=O)CCN(Cc2ccsc2)C3)cc1	3T3 cytotox 32µM, HEK cytotox inconclusive (no result: Luciferase inh, hNpr1 antagonist)
Cn1c2c(c3ccccc31)CN(C(=O)Nc1ccccc1F)CC2	Luciferase inh inconclusive, 3T3 cytotox 35µM, HEK cytotox 45µM
COc1ccc(-c2ccnc3nc(CCc4ccc(OC)c(OC)c4)nn23)c(F)c1	HEK cytotox 44.7µM
CNC(=O)c1cc(C)nc2onc(C3CCCN3C(=O)N(C)C)c12 (stereo not drawn)	none (no result: Luciferase inh, hNpr1 antagonist, GPT2 inh)
Cc1c(-c2ccc(F)cc2)[nH]c2ccc(CNC(=O)CCN3CCCO3)cc12	Luciferase inh 25µM, hNpr1 antagonist inconclusive, 3T3 cytotox inconclusive, HEK cytotox 32µM
COc1ccc(-c2ccc(C(=O)NCc3cccnc3)cc2)nn1	3T3 cytotox 8.9µM (no result: Luciferase inh, hNpr1 antagonist, GPT2 inh)
Cc1cc(Cl)ccc1C(=O)N1Cc2cnn(Cc3ccc(F)cc3)c2C1	hNpr1 antagonist inconclusive, 3T3 cytotox inconclusive, HEK cytotox 44.7µM
COc1cccc(CC(=O)N2CCCn3nc(C)c(-c4ccccc4C(C)C)c32)c1	hNpr1 antagonist inconclusive, 3T3 cytotox inconclusive, HEK cytotox inconclusive
O=c1cc(N2CCOCC2)oc2c(-c3cccc4[nH]ccc34)nccc12	3T3 cytotox 8.91µM, HEK cytotox inconclusive
NC(=O)c1cc[nH]c1C1CCCN(C(=O)COc2ccc(Cl)cc2)C1 (stereo not drawn)	none
COC(=O)[C@@H]1Cc2c([nH]c3ccccc23)[C@H]2C[C@H](NCCN3CCOCC3)C[C@@H](c3ccc(F)cc3)N21	3T3 cytotox 25.1µM, HEK cytotox 20µM
Cc1cccc(N(C)C(=O)Cn2cccc2-c2nc(-c3ccccc3)no2)c1	Luciferase inh inconclusive, 3T3 cytotox inconclusive, HEK cytotox 70.8µM
CCc1cccc(NC(=O)c2ccc3c(c2)N(C)C2CCCN2C3=O)c1 (stereo not drawn)	Luciferase inh 25.1µM, 3T3 cytotox inconclusive, HEK cytotox inconclusive
CCOc1ccc(C(=O)Nc2ccc3ncnc(N4CCCCC4)c3c2)cc1	3T3 cytotox inconclusive, HEK cytotox inconclusive
CN(Cc1ccccc1)C(=O)C1CCN(c2cc(C3CC(O)C3)ncn2)CC1 (stereo not drawn)	hNpr1 antagonist 13µM, HEK cytotox inconclusive
Nc1cc(N2CCC(Oc3ccc4c(c3)OCO4)(C(=O)O)CC2)ncn1	none
COc1cccc(CN2Cc3nc(-c4ccsc4)ccc3OCC2=O)c1	3T3 cytotox inconclusive, HEK cytotox inconclusive
Cc1ccccc1-c1nccn2c(C3CN(Cc4ccc(O)cc4)C3)ncc12	3T3 cytotox 79.4µM, HEK cytotox inconclusive
CCOC(=O)C1CCN(C(=O)c2cc3c(n2C)CCN(Cc2ccccc2)C3)CC1	HEK cytotox inconclusive
O=[S+]([O-])(NC1CCN(c2ccnc3ccnn23)C1)c1cccs1 (stereo not drawn)	3T3 cytotox inconclusive, HEK cytotox 70.8µM (no result: Luciferase inh, hNpr1 antagonist)
O=C(c1ccc2cc[nH]c2c1)N1CCC2(CC1)N=C(c1ccccc1)NO2	Luciferase inh 28µM, HEK cytotox inconclusive
CS(=O)(=O)c1ccc(O[C@H]2COCCN(Cc3ccc(-c4ccccc4)cc3)C2)cc1	hNpr1 antagonist inconclusive, 3T3 cytotox inconclusive, HEK cytotox 25.1µM
COc1ccc(CN2CCC3(CC2)CC(=O)c2ccccc2O3)cc1	none
